Compound activity deposited in PubChem BioAssay by The Scripps Research Institute Molecular Screening Center.
Rows were chosen to be rich in hits. Some 2.8% of all compounds tested hit in one or more screens of this group.
MsrA inhibitor – bovine MsrA enzyme inhibitors, primary screen, biochemical, absorbance, HTS; Methionine sulfoxide reductase A (Bos taurus); purified bovine MsrA, absorbance read-out; inhibition, % at 15.5 µM; 360,000 compounds, 0.75% hits
bovine MsrA act – bovine MsrA enzyme activators, primary screen, biochemical, absorbance, HTS; AID 602163, 2012; activation, % at 10.6 µM; purified bovine MsrA, absorbance read-out; 360,000 compounds, 0.3% hits; Methionine sulfoxide reductase A (Bos taurus); in the data active = activation above about 7.5%
KLK7 zymogen act – proKLK7 zymogen activators, primary screen, biochemical, fluorescence intensity; purified proKLK7, EDANS-DABCYL substrate fluorescence; 100% is mature enzyme control, 0% vehicle; activation, % at 7 µM; Kallikrein-7 (Homo sapiens), P49862; 370,000 compounds, 0.9% hits;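 active = activation above the mean of all tested compounds plus 3 SD, computed per campaign excluding outliers beyond control limits, cut at about 13% in these data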
Target sequence (P49862 whole entry, looked up): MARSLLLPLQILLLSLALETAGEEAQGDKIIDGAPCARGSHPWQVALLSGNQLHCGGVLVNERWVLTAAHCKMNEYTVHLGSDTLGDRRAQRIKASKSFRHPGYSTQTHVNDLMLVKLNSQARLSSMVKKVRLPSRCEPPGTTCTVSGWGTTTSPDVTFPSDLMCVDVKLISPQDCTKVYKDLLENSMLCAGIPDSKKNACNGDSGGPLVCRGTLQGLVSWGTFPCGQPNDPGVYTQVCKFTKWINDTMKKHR
SMARCA2 activ – SMARCA2 (BRM) function activators, primary screen, cell-based, luminescence, high throughput; MG213 cells, MMTV-luciferase reporter, dexamethasone, overnight; activation, % at 9.1 µM; 370,000 compounds, 1% hits; AID 652017, 2013; in the data active = activation above about 7.8%
MsrA inh confirm – bovine MsrA inhibitors, retest, confirmation, biochemical, absorbance, HTS; shares compounds with MsrA inhibitor; 2,300 compounds, 41% hits; AID 651822, 2012; purified bovine MsrA, absorbance read-out; inhibition, % at 15.5 µM;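 note: coupled to thioredoxin reductase with NADPH and selenocystamine and DMSO as substrate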
Large screens that a line does not name were inactive (follow-up assays come after a bar, where shown). Cut-off read from the data, not from the text of the source, unless noted: active = inhibition above about 4.5%; inactive = the rest.

COc1cccc(NC(=S)NC(=O)/C=C/c2ccco2)c1	none
C=CCN=C1NC(c2cccc(Cl)c2)C(C(=O)OC)=C(C)N1Cc1ccc(C(F)(F)F)cc1 (configuration not stated)	none (no result: bovine MsrA act)
Cc1oc2cc(O)cc(O)c2c(=O)c1-c1ccc2c(c1)OCCCO2	none
COc1cc(OC)c(OC)cc1/C=N/NC(=S)NCC1CCCO1 (configuration not stated)	MsrA inhibitor 5.9 | MsrA inh confirm 4.9
N#C/C(=C\c1ccc(Cl)cc1)c1n[nH]c(Cn2cncn2)n1	none
COc1ccc(-c2cc3ccccc3oc2=O)cc1NC(=O)c1ccc(Br)o1	none
O=C(N/N=C\c1ccc(Oc2ccccc2)cc1)c1csnn1	none
COc1ccc(C2=NS(=O)(=O)N(C)C(C(=O)NCc3cccs3)=C2)cc1OC	MsrA inhibitor 4.7 | MsrA inh confirm inactive
COc1ccccc1NC(=O)c1cc(=O)[nH]c2ccccc12	none
O=C(C1CC(=O)N(c2ccc(F)c(Cl)c2)C1)N1CCOCC1 (configuration not stated)	none
Cc1ccccc1Cn1cc(COC(=O)NCCc2c[nH]c3ccccc23)nn1	none (no result: MsrA inhibitor, bovine MsrA act)
CNC(=O)N(O)C1N(/N=C/c2ccc(SC)cc2)C(=S)SC1(C)C (configuration not stated)	none
CN(c1ccccc1)S(=O)(=O)c1ccc(NC(=O)CC(=O)c2ccccc2)cc1	none
CCCCNC(=S)N(C)/N=C/c1ccc(OCC(=O)Nc2ccc(OC)cc2)c(OC)c1	MsrA inhibitor 6.5 | MsrA inh confirm inactive
N#C/C(=N\O)c1nc2ccccc2s1	MsrA inhibitor 4.7 | MsrA inh confirm inactive
S=c1nc(NCCc2ccccc2Cl)c2ccccc2[nH]1	none
COc1cccc(/C(C)=N/Nc2ccc(S(=O)(=O)N3CCCCC3)cn2)c1	MsrA inhibitor 4.8 | MsrA inh confirm inactive
Cc1sc(NC(=O)C2CSC3(C)CCC(=O)N23)nc1-c1ccccc1 (configuration not stated)	none
CCN(CC)c1ccc(/C=N/NC(=O)Cc2ccc(OC)c(OC)c2)cc1	MsrA inhibitor 5.2 | MsrA inh confirm inactive
CCOC(=O)/C(C#N)=C1/C=CN(c2ccccc2)C=N1	MsrA inhibitor 5.6 | MsrA inh confirm 6.0
CC(C)(C)OC(=O)N/N=C\C=C\c1ccc2c(c1)OCO2	MsrA inhibitor 5.1 | MsrA inh confirm inactive
C=C1c2cc(C)ccc2NC(=O)N1c1ccccc1	none
CCN=C1NC(c2cccc(Cl)c2)C(C(=O)OC)=C(C)N1Cc1ccccc1C(F)(F)F (configuration not stated)	none (no result: bovine MsrA act)
Cc1ccc(Cl)cc1NC(=O)C[n+]1ccc(Cc2ccc([N+](=O)[O-])cc2)cc1	MsrA inhibitor 6.6 | MsrA inh confirm inactive
Cc1cccc(S(=O)(=O)NC(=O)C2(C)CCN2C(=O)c2c(C)noc2C)c1 (configuration not stated)	none
COCc1nnc(NC(=O)c2cc(C(=O)OC)cc([N+](=O)[O-])c2)s1	none
COc1ccc(CC(=O)N/N=C/C=C/c2ccc3c(c2)OCO3)cc1OC	MsrA inhibitor 5.9 | MsrA inh confirm inactive
O=C(C1CC1)N1CCc2cc(Br)c(S(=O)(=O)NCCCN3CCCCC3)cc21	none (no result: MsrA inhibitor, bovine MsrA act)
O=C(NNC(=O)c1cc(S(=O)(=O)N2CCOCC2)c(Cl)cc1Cl)c1ccccc1F	none
CCc1ccc(NC(=O)c2cnccn2)cc1	none
COc1cc2c(cc1[N+](=O)[O-])n(C(C)C)c(=O)n2C(C)C	MsrA inhibitor 8.7 | MsrA inh confirm 6.3
CN(Cc1ccccc1)c1ncc(C=O)s1	MsrA inhibitor 7.5 | MsrA inh confirm 5.8
CCOC(=O)[C@@]12CCC3=C1N(CCC3)C(=O)[C@H](CC(=O)NCCC(C)C)C2	none (no result: MsrA inhibitor, bovine MsrA act)
CCOC(=O)C1=CCN(S(=O)(=O)c2ccccc2F)C1c1ccccc1 (configuration not stated)	none
O=S1(=O)N[C@H](Cc2ccccc2)COc2cccc(N3CCN(Cc4ccccc4F)CC3)c21	none
CCN(CC)C(=O)c1sc(NC(=O)c2ccc3c(c2)OCO3)c(C#N)c1C	none
O=C(N/N=C/C(Br)=C/c1ccccc1)c1cnccn1	MsrA inhibitor 6.3 | MsrA inh confirm 4.6
Cc1cccnc1C1=NOC(Cc2ccccc2)C(=O)N1C (configuration not stated)	none
COc1cc(/C=N/NC(=O)C(=O)NCC2CCCO2)ccc1O (configuration not stated)	MsrA inhibitor 4.8 | MsrA inh confirm inactive
C/C(=N\Nc1ccc(S(N)(=O)=O)cc1[N+](=O)[O-])c1ccco1	MsrA inhibitor 9.2 | MsrA inh confirm 5.4
Cc1cccc(Nc2c([N+](=O)[O-])cc(C(=O)N3CC(=O)Nc4ccccc43)cc2[N+](=O)[O-])c1	MsrA inhibitor 4.7 | MsrA inh confirm inactive
CC(C)(C)C(=O)OC12CCCN(C1)/C(=C/c1ccncc1)C2 (configuration not stated)	none (no result: MsrA inhibitor, bovine MsrA act)
O=c1[nH]c(/C=C\c2cccs2)nc(O)c1[N+](=O)[O-]	MsrA inhibitor 5.3 | MsrA inh confirm inactive
C=CCN1C(=O)[C@@H](CC(=O)N2CCCCC2)[C@]2(C(=O)OCC)CCCCC/C=C/12	none (no result: MsrA inhibitor, bovine MsrA act)
Cn1cc(C(=O)N/N=C/C=C/c2ccccc2)ccc1=O	MsrA inhibitor 9.7 | MsrA inh confirm 5.1
COc1cccc(-c2cnc(C(O)c3ccc(CN4CCCC4)cc3)[nH]2)c1 (configuration not stated)	none
COc1cc2c(cc1OC)-c1cc(Nc3ccccc3)nc(=O)n1CC2	MsrA inhibitor 5.1 | MsrA inh confirm inactive
CCN(c1cc(C)cc(C)c1)S(=O)(=O)c1nnc(NC(=O)c2ccco2)s1	none
Cc1ccc(Nc2n[nH]c(C)c2[N+](=O)[O-])cc1C	MsrA inhibitor 11 | MsrA inh confirm 8.2
Cc1cc(C)nc(Nc2ncc(O)n2-c2ccc(C)c(C)c2)n1	MsrA inhibitor 8.0 | MsrA inh confirm 6.6
CN(C)c1ccc(/C=N/N2C(=S)SC(C)(C)C2N(O)C(=O)Nc2ccc([N+](=O)[O-])cc2)cc1 (configuration not stated)	MsrA inhibitor 6.1 | MsrA inh confirm inactive
Cc1ccc(-c2nnc(-c3ccccc3)o2)cc1	none
CC1(C(=O)NCc2ccccc2)CSCC(=O)N1CCc1c[nH]c2ccccc12 (configuration not stated)	none (no result: bovine MsrA act)
CCOC(=O)C1CCCN(C(=O)c2cccc(C(F)(F)F)c2)CC1 (configuration not stated)	none
NS(=O)(=O)c1ccc(Nc2ccccc2)c([N+](=O)[O-])c1	MsrA inhibitor 4.9 | MsrA inh confirm inactive
CSc1nc2sc3c(c2c2nnnn12)CCCC3	MsrA inhibitor 12 | MsrA inh confirm 17
N#C/C(=C\C=C\c1ccccc1)C(=O)NCc1cccnc1	MsrA inhibitor 7.6 | MsrA inh confirm 6.8
O=C(c1ccc2c(c1)OCCO2)N1CCCCC1	none
